Screening data as filed in PubChem BioAssay.
Only some compounds are listed: those with a hit (about 4.4% of all), similar ones and a draw of the others.
tim23-1 inh = inhibits growth of tim23-1 mutant yeast | inhibition, % at 20 µM | AID 463212 | 330,000 tested, 1.3% active | S. cerevisiae tim23-1 growth, BacTiter-Glo luminescence, 24 h;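 active = growth inhibition of the mutant yeast at or above 50%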;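 note: temperature-sensitive mutant grown at 25 °C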
tim10-1 inh = tim10-1 yeast growth inhibition; S. cerevisiae tim10-1 ts strain growth, BacTiter-Glo, 24 h; inhibition, % at 20 µM; 330,000 tested, 2.2% active; AID 463190;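 active = inhibition of at least 40%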;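 note: mutant grown at 25 °C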
Mot1-301 SUMO = SUMOylation pathway inhibition by Mot1-301 growth rescue. growth rescue, % at 18.8 µM. S. cerevisiae Mot1-301 growth rescue, ATP luminescence, 38.5C; percent above DMSO median, 100 means doubled. 320,000 tested, 1% active;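 active = every valid replicate shows activation above 250% relative to neutral control wells; inactive = the rest, any valid replicate at or below 250%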
PfHsp90 yeast 2 = inhibits growth of yeast expressing Plasmodium falciparum Hsp90; AID 504621; 310,000 tested, 0.32% active; inhibition, % at 9.4 µM; S. cerevisiae expressing PfHsp90, BacTiter-Glo ATP, 48 h; yeast lacking PDR1 and PDR3 efflux regulators;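 active = every replicate shows inhibition above about 80%, whatever the replicate mean, limit read from the data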
TIM10 inh = growth inhibitors of TIM10 yeast strain | S. cerevisiae TIM10 strain growth, BacTiter-Glo luminescence, 24 h | inhibition, % at 10 µM | 330,000 tested, 1.4% active;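 active = inhibition of 40% or more at the single tested concentration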;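 note: wild-type TIM10 isogenic control strain grown at permissive 25 °C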
tim23-1 conf = confirmation of tim23-1 mutant yeast growth inhibitors. shares compounds with tim23-1 inh. S. cerevisiae tim23-1 growth, BacTiter-Glo luminescence, 24 h. inhibition, % at 20 µM. 4,400 tested, 83% active. AID 463218;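 active = inhibition above about 39% in either of two replicate wells at 20 µM, limit read from the data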;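 note: temperature-sensitive tim23-1 mutant grown at 25 °C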
A number is an active result; – = inactive; · = no result shown.

SMILES	tim23-1 inh	tim10-1 inh	Mot1-301 SUMO	PfHsp90 yeast 2	TIM10 inh	tim23-1 conf
COc1ccc(C(=O)N2N=C(c3cccc(OC)c3)CC2(O)C(F)(F)F)cc1 (stereo unspecified)	–	–	–	·	–	·
COc1ccc(C(=O)Nc2cccc3c2CCCC3)c(OC)c1	–	–	–	·	–	·
CC1(C)Cc2c(cnn2-c2ccccc2)C(NC(=O)CCN2CCCCO2)C1 (stereo unspecified)	–	–	–	–	–	·
Cc1ccc(-c2nc3n(n2)Cc2ccccc2-3)cc1	54	–	–	–	–	50
O=C(C(Cc1ccccc1)n1cccc1)N1CCN(c2ccccc2)CC1 (stereo unspecified)	55	–	–	–	–	–
COc1ccc(C2/C=C\CN(CC(C)C)CC(=O)N2Cc2cccc(F)c2)cc1 (stereo unspecified)	50	–	·	–	–	39
O=C(c1ccc(Cl)s1)N1CCCC(N2CCN(c3ccc(F)cc3)CC2)C1 (stereo unspecified)	–	–	–	–	–	·
COc1ccc(C2/C=C\CN(C(=O)Oc3ccccc3)CC(=O)N2Cc2ccc(F)cc2)cc1 (stereo unspecified)	–	–	·	–	–	·
O=C(/C=C/c1ccc2c(c1)OCCO2)c1ccccc1	–	–	–	–	–	·
Cc1ccc(C(=O)NC(=S)Nc2ccc(CN3CCOCC3)cc2)cc1	52	–	–	–	–	–
COC(=O)C1=C(Nc2ccccc2NS(=O)(=O)c2ccc(C(F)(F)F)cc2Cl)CSC1	54	–	–	–	–	52
Cc1ccc(NC(=O)CCC(=O)c2cccs2)c(Br)c1	–	–	–	–	–	·
CN(Cc1ccco1)S(=O)(=O)c1ccc(CN2C(=O)c3cccnc3C2=O)s1	–	–	–	–	–	·
Cc1ccc(S(=O)(=O)NC(CC(C)C)C(=O)N2CCC(C)CC2)cc1 (stereo unspecified)	54	–	·	–	–	39
OC[C@@H]1CC[C@@H](Cc2ccc(-c3ccccc3)cc2)O1	53	–	·	–	–	–
O=c1c2ccc(Cl)cc2nc(-c2cccc(C(F)(F)F)c2)n1O	56	–	–	–	–	48
COCCOc1ccc(C(F)(F)F)cc1NC(=O)c1ccccc1	–	–	–	–	–	·
C[C@@H]1C(c2ccccc2)=NN(c2ccc(Br)cc2)[C@H]1C(=O)N1CCOC1=O	59	–	·	–	–	45
C[C@H](NC(=O)[C@H]1N2C(=O)c3ccccc3C2SC1(C)C)C(=O)N1CCC[C@H]1C(=O)O (stereo partly specified)	–	–	–	–	–	·
N#CC1=C(N)c2ccccc2CC12CCCCC2	51	–	–	–	–	41
C=CCN=c1scc(-c2ccco2)n1/N=C/c1ccc(O)c(O)c1O	64	–	–	–	–	62
COC(=O)C1CCN(C(=O)Cn2nnc(-c3cccc(F)c3)n2)CC1	–	–	–	–	–	·
O=S(=O)(CCSc1ccccn1)c1nc2ccccc2s1	55	–	–	–	–	49
CCOC(=O)c1csc(NC(=O)CN2CCCCC2)n1	–	–	–	–	–	·
C/C(=N/Nc1ccc([N+](=O)[O-])cc1)c1c[nH]c2ccccc12	–	–	–	–	–	·
SMILES	tim23-1 inh	tim10-1 inh	Mot1-301 SUMO	PfHsp90 yeast 2	TIM10 inh	tim23-1 conf
CC(C)Cn1cnc2c(c(-c3ccccc3)c(-c3ccccc3)n2Cc2ccco2)c1=N	76	–	–	–	–	41
CCOc1ccc(NS(=O)(=O)c2ccc(-c3cnc(C4CC4)o3)cc2)cc1	51	–	–	–	–	44
N#C/C(=C/c1ccc(N2CCCCC2)o1)C(=O)Nc1ccc2ccccc2c1	·	·	·	–	·	·
O=C(Nc1cccc(NC(=O)c2cccs2)c1)c1ccc(Br)o1	61	–	–	–	–	72
CC(NC(=O)/C=C/c1cnc2ccccc2n1)C12CC3CC(CC(C3)C1)C2 (stereo unspecified)	60	–	–	–	–	50
CN1CCC(N(C)C(=O)c2cc(-c3ccccc3Cl)nc3ccccc23)CC1	–	–	–	–	–	·
C/C=C/c1ccc(OCCOc2cc(C=O)ccc2OC)c(OC)c1	57	–	–	–	–	67
O=C(NCCCN1CCOCC1)c1cc(-c2ccc(Cl)s2)nc2ccccc12	–	–	–	·	–	·
Cc1nc2ccccc2nc1Nc1cccc(Cl)c1	61	–	–	–	–	41
COc1ccc(C2/C=C\CN(C(=O)c3ccccc3)CC(=O)N2Cc2cccc(F)c2)cc1 (stereo unspecified)	59	–	·	–	–	42
COc1ccc(C)cc1NC(=O)c1sc2ncnc(N3CCN(c4ccccn4)CC3)c2c1C	–	–	–	–	–	·
O=C(Nc1ccc(NC(=O)C2CC2)nc1)c1cccnc1	53	–	–	–	–	–
O=C(Nc1ccc(N2CCN(C(=O)c3cccs3)CC2)cc1)c1ccc(Br)o1	55	–	–	–	–	54
CC1CCCc2sc3nc(NCc4ccco4)n4ncnc4c3c21 (stereo unspecified)	50	–	–	–	–	49
O=c1c2ccccc2nc2c3ccccc3cnn12	55	–	–	–	–	64
CCN(CC(=O)NC1CC1)S(=O)(=O)c1ccc(OC)cc1	–	–	–	–	–	·
COc1ccccc1N(C(=O)CCl)c1cn(C(C)=O)c2ccccc12	–	–	–	–	–	·
CCN(C(=O)CSc1nnc(-c2ccc(C)cc2)n1N)c1c(N)n(Cc2ccccc2)c(=O)[nH]c1=O	–	–	·	–	–	·
O=C(CCNc1ccc(F)c(Cl)c1)c1ccco1	–	–	–	–	–	·
N=C1/C(=C\c2coc3ccccc3c2=O)C(=O)N=C2SC=CN12	65	–	–	–	–	71
Brc1ccc2oc(-c3ccn[nH]3)cc2c1	65	–	–	·	–	48
O=C1OCCN1C(=O)[C@H]1[C@H](c2ccc(F)cc2)C(c2ccccc2)=NN1c1ccccc1	72	–	·	–	–	–
C=C(C(=O)Oc1ccccc1C(C)(C)C)c1ccccc1	59	–	–	·	–	56
CC(C)Oc1ccc(S(=O)(=O)N2CCCCC2)cc1NC(=O)C1CCC1	–	–	–	–	–	·
Cn1ccnc1SCC(=O)n1c2c(c3ccccc31)CCCC2	51	–	–	–	–	41
SMILES	tim23-1 inh	tim10-1 inh	Mot1-301 SUMO	PfHsp90 yeast 2	TIM10 inh	tim23-1 conf
CCOC(=O)CNC(=O)c1sc2ncnc(N3CCc4ccccc4C3)c2c1C	51	–	–	–	–	–
Cc1ccnn1-c1ccc(C(=O)NCc2ccccc2CN2CCOCC2)cc1	–	–	–	·	–	·
Cc1occc1C(=O)Nc1sccc1C(N)=O	–	–	–	–	–	·
O=C(CS(=O)(=O)c1ccccc1)Nc1nc(-c2ccc(F)cc2)cs1	57	–	–	–	–	49
O=S(=O)(c1ccc(-c2ccon2)s1)N1CCN(CCN2CCOCC2)CC1	–	–	–	–	–	·
CCC(=O)Nc1nnc(S(=O)(=O)N(C)c2cc(C)cc(C)c2)s1	–	–	–	–	–	·
COc1cccc2sc3cc(NCc4ccc(C)o4)ccc3c(=O)c12	68	–	–	–	–	66
CN1c2ccsc2/C(=N/Nc2ccccc2)CS1(=O)=O	53	–	–	–	–	–
COC(C[C@@H]1O[C@H]1C(=O)COCc1ccccc1)OC	–	–	–	·	–	·
